Reference: paper PMC5700166

What was measured:
Assay in all cases: protein-binding microarray (PBM); PBM: ~300 nM protein, 6 mM HEPES pH 7.8, 80 mM KCl, 0.5 mM EDTA, 0.5 mM EGTA, 6% glycerol, 35 ng/ul poly-dIdC, 1% milk, 1 h, room temperature; Ap Aiptasia and Nv Nematostella (sea anemones) / Co Capsaspora / Aq Amphimedon (sponge) / Dm Drosophila / Hu human; RHD is the Rel homology domain; high values mean tight binding
Conditions in all cases: dsDNA, one strand shown
[1] = biological target: T1, GST-Ap-NF-kB RHD (Exaiptasia pallida (Aiptasia), UniProt A0A913YAJ5 2-422)
T1 sequence: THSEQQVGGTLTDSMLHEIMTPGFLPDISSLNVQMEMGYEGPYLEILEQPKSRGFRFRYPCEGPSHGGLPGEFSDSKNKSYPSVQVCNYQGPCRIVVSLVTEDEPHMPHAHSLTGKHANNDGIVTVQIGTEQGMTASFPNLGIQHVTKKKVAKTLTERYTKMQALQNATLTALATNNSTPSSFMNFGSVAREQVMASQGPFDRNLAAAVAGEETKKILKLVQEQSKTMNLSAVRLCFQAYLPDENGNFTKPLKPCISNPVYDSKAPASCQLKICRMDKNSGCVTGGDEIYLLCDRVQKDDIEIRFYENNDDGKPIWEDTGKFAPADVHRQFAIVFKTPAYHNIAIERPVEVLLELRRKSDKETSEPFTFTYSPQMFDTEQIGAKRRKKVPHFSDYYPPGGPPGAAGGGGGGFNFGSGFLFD

[2] = biological target: T2, GST-Nv-NF-kB (Cys allele) (Nematostella vectensis, UniProt E5G601 2-411)
T2 sequence: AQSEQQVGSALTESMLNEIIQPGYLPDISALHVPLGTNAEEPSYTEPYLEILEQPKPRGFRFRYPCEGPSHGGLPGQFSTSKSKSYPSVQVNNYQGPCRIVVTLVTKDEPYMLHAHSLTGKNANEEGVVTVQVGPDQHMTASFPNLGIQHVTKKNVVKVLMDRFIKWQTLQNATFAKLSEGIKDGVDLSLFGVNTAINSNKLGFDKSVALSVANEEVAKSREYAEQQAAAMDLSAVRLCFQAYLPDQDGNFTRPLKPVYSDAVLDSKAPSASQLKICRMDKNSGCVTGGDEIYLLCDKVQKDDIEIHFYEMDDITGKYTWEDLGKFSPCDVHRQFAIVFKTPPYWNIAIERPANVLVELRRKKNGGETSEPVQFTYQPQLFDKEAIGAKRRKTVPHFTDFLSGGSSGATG

[3] = biological target: T3, GST-Dm-Relish (Drosophila melanogaster, UniProt Q94527 99-473)
T3 sequence: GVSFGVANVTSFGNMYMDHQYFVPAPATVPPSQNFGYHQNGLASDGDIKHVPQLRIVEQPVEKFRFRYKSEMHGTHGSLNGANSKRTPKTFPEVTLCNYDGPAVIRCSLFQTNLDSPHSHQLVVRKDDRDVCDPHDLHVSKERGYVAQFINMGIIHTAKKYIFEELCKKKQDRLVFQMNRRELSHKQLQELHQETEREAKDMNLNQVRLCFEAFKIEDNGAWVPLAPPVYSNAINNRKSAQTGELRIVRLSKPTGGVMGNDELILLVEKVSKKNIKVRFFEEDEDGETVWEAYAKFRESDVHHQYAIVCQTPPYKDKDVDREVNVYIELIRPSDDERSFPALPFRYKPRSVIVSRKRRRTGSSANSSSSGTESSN

[4] = biological target: T4, GST-Aq-NF-kB (Amphimedon queenslandica, UniProt A9Y5G7 2-389)
T4 sequence: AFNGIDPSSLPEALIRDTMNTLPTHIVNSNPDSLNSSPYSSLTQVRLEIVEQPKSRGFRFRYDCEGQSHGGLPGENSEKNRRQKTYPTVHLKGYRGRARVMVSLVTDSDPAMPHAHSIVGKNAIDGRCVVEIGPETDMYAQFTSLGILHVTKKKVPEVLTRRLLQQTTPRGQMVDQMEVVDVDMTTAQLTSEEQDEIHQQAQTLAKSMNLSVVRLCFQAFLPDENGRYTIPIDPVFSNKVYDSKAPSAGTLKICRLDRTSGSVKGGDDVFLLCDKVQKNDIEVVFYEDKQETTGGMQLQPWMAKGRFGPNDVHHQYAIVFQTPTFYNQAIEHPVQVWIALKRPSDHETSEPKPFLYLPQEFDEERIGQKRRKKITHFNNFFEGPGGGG

Sequence | binding signal [1] [z-score] | binding signal [2] [z-score] | binding signal [3] [z-score] | binding signal [4] [z-score]
CCGATTAACATCAGGGACCGCCCTGATGTTAATCGGGTCTTGATTCGCTTGACGCTGCTG | 4.16 | 3.55 | 1.91 | 6.48
CCGATTAACATCATGAAGACCCCTGATGTTAATCGGGTCTTGATTCGCTTGACGCTGCTG | 2.6 | 1.18 | 1.35 | 2.25
CCGATTAACATCAGAGAAGTCCCTGATGTTAATCGGGTCTTGATTCGCTTGACGCTGCTG | 5.7 | 6.22 | 4.44 | 5.93
CCGATTAACATCAGGAGATACCCTGATGTTAATCGGGTCTTGATTCGCTTGACGCTGCTG | 3.04 | 3.44 | 3.18 | 6.4
CCGATTAACATCAGGAGAATCCCTGATGTTAATCGGGTCTTGATTCGCTTGACGCTGCTG | 2.6 | 3.24 | 4.39 | 5.52
CCGATTAACATCAGGAAAACACCTGATGTTAATCGGGTCTTGATTCGCTTGACGCTGCTG | 2.56 | 3.6 | 3.1 | 5.13
CCGATTAACATCACGGTACTTCCTGATGTTAATCGGGTCTTGATTCGCTTGACGCTGCTG | 2.38 | 2.66 | 7.59 | 2.93
CCGATTAACATCAAGAAATTACCTGATGTTAATCGGGTCTTGATTCGCTTGACGCTGCTG | 1.26 | 2.74 | 3.19 | 2.27
CCGATTAACATCAGGACAATCCCTGATGTTAATCGGGTCTTGATTCGCTTGACGCTGCTG | 2.22 | 2.68 | 2.5 | 5.09
CCGATTAACATCAAGGGCTTCCCTGATGTTAATCGGGTCTTGATTCGCTTGACGCTGCTG | 1.53 | 1.82 | 7.18 | 3.85
CCGATTAACATCAGGGATATCCATGATGTTAATCGGGTCTTGATTCGCTTGACGCTGCTG | 1.84 | 1.09 | 2.52 | 2.44
CCGATTAACATCACGGAAAGCCCTGATGTTAATCGGGTCTTGATTCGCTTGACGCTGCTG | 1.02 | 1 | 2.9 | 4.35
CCGATTAACATCACGGCAATCCCTGATGTTAATCGGGTCTTGATTCGCTTGACGCTGCTG | 1.5 | 1.21 | 2.64 | 2.66
CCGATTAACATCAGAAAATGCCCTGATGTTAATCGGGTCTTGATTCGCTTGACGCTGCTG | 1.93 | 2.33 | 2.42 | 3.47
CCGATTAACATCAGGAAAAACCCTGATGTTAATCGGGTCTTGATTCGCTTGACGCTGCTG | 4.35 | 5.86 | 6.52 | 7.68
CCGATTAACATCAGGAAACTACCTGATGTTAATCGGGTCTTGATTCGCTTGACGCTGCTG | 1.63 | 2.51 | 4.48 | 4.72
